The values below come from paper PMC7862700, “An all-to-all approach to the identification of sequence-specific readers for epigenetic DNA modifications on cytosine”.

What all share (assay): DAPPL (digital affinity profiling via proximity ligation, sequencing); 10 mM Tris-HCl pH 7.5, 50 mM NaCl, 1 mM DTT, 4% glycerol, room temperature, 30 min; GST-TFs on glutathione beads, 16-mer random dsDNA library, 0.1% formaldehyde crosslink after washing; high values mean tight binding
Conditions in all cases: protein: recombinant; tags: N-terminal GST; dsDNA, one strand shown

The target in one test is T1, FLI1 (Homo sapiens, UniProt Q01543 1-452).
T1 sequence: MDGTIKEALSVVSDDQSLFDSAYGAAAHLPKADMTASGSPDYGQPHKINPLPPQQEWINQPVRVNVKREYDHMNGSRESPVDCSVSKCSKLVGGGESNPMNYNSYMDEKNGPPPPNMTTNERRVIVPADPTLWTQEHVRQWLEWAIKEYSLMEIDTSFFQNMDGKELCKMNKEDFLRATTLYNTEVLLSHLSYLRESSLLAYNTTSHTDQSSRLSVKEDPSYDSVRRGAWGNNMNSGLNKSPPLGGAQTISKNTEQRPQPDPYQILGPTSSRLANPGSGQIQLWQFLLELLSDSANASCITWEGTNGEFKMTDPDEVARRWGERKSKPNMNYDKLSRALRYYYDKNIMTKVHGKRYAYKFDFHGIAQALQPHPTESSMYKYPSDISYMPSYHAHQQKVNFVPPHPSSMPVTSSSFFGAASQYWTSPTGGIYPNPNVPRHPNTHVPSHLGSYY
Put shortly: (§1)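 After expression in yeast as GST fusions, human transcription factors were bound to glutathione beads, DNA-barcoded and mixed with a tag-only sample. The pools were incubated with 200 nmole of a 16-mer random double-stranded DNA library in Tris/NaCl/DTT/glycerol buffer (30 min, room temperature), washed and crosslinked with 0.1% formaldehyde. Proximity ligation with BsaI/T4 ligase ran for 1 h at 37 °C, before PCR amplification and sequencing on an Illumina NextSeq500. Binding signal is a hexamer's read frequency for a factor divided by its frequency for the tag-only sample.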

A further test concerns the target T2, ELK1 (Homo sapiens, UniProt P19419 1-428).
T2 sequence: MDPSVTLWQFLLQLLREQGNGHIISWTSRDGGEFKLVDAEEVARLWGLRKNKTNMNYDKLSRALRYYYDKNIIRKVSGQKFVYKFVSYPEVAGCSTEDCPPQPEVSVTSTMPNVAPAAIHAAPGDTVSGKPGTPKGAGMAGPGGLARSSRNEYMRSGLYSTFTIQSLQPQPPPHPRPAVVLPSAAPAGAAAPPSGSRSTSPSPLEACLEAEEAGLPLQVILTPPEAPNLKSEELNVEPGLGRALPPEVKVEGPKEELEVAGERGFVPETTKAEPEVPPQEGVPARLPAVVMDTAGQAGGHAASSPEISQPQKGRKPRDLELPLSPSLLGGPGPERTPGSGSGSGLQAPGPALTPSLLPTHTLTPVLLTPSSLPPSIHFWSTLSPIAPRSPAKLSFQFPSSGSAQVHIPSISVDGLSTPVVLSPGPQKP
The method, boiled down:
as §1

For another test, the target named is T3, GABPA (Homo sapiens, UniProt Q06546 1-454).
T3 sequence: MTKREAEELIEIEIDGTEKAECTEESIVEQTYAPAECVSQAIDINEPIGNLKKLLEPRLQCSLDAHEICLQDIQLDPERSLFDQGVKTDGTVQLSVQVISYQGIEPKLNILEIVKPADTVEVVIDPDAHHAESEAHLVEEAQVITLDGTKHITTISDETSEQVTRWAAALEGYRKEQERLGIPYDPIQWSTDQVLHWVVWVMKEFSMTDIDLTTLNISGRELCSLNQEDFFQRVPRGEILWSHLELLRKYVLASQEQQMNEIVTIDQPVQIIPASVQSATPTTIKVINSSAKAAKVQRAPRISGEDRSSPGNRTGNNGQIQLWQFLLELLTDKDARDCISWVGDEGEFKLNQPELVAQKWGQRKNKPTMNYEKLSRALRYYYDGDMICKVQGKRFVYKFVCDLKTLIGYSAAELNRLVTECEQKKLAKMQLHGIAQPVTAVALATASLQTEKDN
The method, boiled down:
as §1

A further test concerns the target T4, ERG (Homo sapiens, UniProt P11308 1-479).
T4 sequence: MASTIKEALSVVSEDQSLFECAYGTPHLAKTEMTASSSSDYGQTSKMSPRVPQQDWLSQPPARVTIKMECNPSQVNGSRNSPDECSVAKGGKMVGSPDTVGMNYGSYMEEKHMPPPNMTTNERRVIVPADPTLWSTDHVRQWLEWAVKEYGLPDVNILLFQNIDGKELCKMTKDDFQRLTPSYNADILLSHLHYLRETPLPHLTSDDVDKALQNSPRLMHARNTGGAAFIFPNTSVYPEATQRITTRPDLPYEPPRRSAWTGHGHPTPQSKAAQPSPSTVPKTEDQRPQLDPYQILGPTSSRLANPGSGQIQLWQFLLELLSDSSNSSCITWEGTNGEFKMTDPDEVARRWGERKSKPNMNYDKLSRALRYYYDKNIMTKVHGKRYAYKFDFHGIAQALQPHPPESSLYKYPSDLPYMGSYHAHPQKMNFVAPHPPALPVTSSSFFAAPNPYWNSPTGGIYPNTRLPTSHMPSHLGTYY
Put shortly:
as §1

A further test concerns the target ELF1 (Homo sapiens, UniProt P32519 1-619). The method, boiled down:
as §1

In the next test the target is T5, EHF (Homo sapiens, UniProt Q9NZC4 1-300).
T5 sequence: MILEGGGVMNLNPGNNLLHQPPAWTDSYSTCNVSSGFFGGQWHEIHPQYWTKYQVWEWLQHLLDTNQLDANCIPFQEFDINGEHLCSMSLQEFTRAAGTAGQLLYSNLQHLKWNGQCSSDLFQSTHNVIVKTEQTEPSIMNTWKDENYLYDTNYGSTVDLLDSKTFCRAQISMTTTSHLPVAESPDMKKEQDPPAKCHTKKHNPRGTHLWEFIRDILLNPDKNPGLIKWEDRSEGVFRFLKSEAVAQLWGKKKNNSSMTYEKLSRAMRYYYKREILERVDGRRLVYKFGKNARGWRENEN
The method, boiled down: as §1

The target in another test is SPI1 (Homo sapiens, UniProt P17947 1-270). The method, boiled down: as §1
Another test deals with SPIB (Homo sapiens, UniProt Q01892 1-262). Put shortly: as §1
Another test addresses T6, ELK3 (Homo sapiens, UniProt P41970 1-407).
T6 sequence: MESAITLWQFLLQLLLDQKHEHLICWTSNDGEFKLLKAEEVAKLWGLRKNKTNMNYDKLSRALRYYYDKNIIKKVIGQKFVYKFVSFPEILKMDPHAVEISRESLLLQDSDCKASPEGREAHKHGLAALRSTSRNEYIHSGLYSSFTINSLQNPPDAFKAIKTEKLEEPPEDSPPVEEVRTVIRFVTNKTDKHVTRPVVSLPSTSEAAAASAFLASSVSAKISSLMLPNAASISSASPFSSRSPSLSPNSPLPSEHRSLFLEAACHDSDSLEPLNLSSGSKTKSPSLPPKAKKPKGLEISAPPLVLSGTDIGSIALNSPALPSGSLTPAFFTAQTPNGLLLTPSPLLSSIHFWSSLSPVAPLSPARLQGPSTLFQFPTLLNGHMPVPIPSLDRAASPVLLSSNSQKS
The method, boiled down: as §1

Chain of SPIB (Q01892 whole entry): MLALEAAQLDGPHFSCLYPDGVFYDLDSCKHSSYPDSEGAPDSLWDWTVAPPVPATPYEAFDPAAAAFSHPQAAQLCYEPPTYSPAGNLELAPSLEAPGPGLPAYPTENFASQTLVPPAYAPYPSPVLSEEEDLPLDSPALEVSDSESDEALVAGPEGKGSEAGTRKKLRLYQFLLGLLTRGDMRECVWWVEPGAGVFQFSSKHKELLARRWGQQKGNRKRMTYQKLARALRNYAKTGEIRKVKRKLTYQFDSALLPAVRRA
Chain of ELF1 (P32519 whole entry): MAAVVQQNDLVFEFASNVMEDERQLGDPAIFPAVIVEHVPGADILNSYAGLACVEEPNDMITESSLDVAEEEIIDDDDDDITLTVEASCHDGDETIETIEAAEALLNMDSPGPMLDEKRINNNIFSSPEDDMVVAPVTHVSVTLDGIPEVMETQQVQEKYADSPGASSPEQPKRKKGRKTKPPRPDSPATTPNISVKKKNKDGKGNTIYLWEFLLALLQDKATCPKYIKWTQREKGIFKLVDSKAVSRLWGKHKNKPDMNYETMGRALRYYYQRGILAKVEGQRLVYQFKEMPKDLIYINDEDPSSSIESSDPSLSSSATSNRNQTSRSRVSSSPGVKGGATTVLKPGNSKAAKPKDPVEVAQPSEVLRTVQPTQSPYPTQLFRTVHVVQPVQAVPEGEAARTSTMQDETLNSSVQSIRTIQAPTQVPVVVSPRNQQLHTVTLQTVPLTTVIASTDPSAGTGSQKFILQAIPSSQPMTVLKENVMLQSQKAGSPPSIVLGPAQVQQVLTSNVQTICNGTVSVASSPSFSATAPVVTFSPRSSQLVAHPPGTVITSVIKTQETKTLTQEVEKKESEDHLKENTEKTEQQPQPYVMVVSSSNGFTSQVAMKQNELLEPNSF

Regarding CAAAAA, the binding signal with FLI1 is 1.14 fold enrichment (6-mer frequency, TF over GST control); with ELK1, 1.04 fold enrichment (6-mer frequency, TF over GST control); in the test with GABPA, 1.16 fold enrichment (6-mer frequency, TF over GST control); with ERG it was 1.07 fold enrichment (6-mer frequency, TF over GST control); with ELF1 it was 1.16 fold enrichment (6-mer frequency, TF over GST control); with EHF it was 1.2 fold enrichment (6-mer frequency, TF over GST control). Further, the binding signal with SPI1 was 1.32 fold enrichment (6-mer frequency, TF over GST control); with SPIB it was 1.19 fold enrichment (6-mer frequency, TF over GST control); with ELK3 it was 1.17 fold enrichment (6-mer frequency, TF over GST control).

Take CTTTAT: the binding signal with FLI1 is 1.19 fold enrichment (6-mer frequency, TF over GST control); with ELK1 it was 1.19 fold enrichment (6-mer frequency, TF over GST control); in the test with GABPA, 1.18 fold enrichment (6-mer frequency, TF over GST control); with ERG, 1.16 fold enrichment (6-mer frequency, TF over GST control); with ELF1, 1.17 fold enrichment (6-mer frequency, TF over GST control); in the test with EHF, 1.34 fold enrichment (6-mer frequency, TF over GST control). Moreover, the binding signal is 1.25 fold enrichment (6-mer frequency, TF over GST control) with SPI1; 1.19 fold enrichment (6-mer frequency, TF over GST control) with SPIB; 1.25 fold enrichment (6-mer frequency, TF over GST control) with ELK3.

For the sequence TTGTGC, the binding signal with FLI1 is 1.28 fold enrichment (6-mer frequency, TF over GST control); with ELK1 it was 1.25 fold enrichment (6-mer frequency, TF over GST control); with GABPA, 1.27 fold enrichment (6-mer frequency, TF over GST control); in the test with ERG, 1.23 fold enrichment (6-mer frequency, TF over GST control); with ELF1 it was 1.14 fold enrichment (6-mer frequency, TF over GST control); with EHF, 1.21 fold enrichment (6-mer frequency, TF over GST control). Further, the binding signal with SPI1 is 1.18 fold enrichment (6-mer frequency, TF over GST control); with SPIB, 1.1 fold enrichment (6-mer frequency, TF over GST control); with ELK3, 1.21 fold enrichment (6-mer frequency, TF over GST control).

On to CATTTG, for which the binding signal with FLI1 is 1.23 fold enrichment (6-mer frequency, TF over GST control); with ELK1, 1.32 fold enrichment (6-mer frequency, TF over GST control); with GABPA, 1.28 fold enrichment (6-mer frequency, TF over GST control); with ERG, 1.21 fold enrichment (6-mer frequency, TF over GST control); with ELF1, 1.24 fold enrichment (6-mer frequency, TF over GST control); with EHF it was 1.27 fold enrichment (6-mer frequency, TF over GST control). Also, the binding signal was 1.29 fold enrichment (6-mer frequency, TF over GST control) in the test with SPI1; 1.28 fold enrichment (6-mer frequency, TF over GST control) in the test with SPIB; 1.2 fold enrichment (6-mer frequency, TF over GST control) with ELK3.

For CTAATG, the binding signal was 1.34 fold enrichment (6-mer frequency, TF over GST control) in the test with FLI1; 1.22 fold enrichment (6-mer frequency, TF over GST control) with ELK1; 1.26 fold enrichment (6-mer frequency, TF over GST control) with GABPA; 1.18 fold enrichment (6-mer frequency, TF over GST control) with ERG; 1.23 fold enrichment (6-mer frequency, TF over GST control) with ELF1; 1.28 fold enrichment (6-mer frequency, TF over GST control) with EHF. The binding signal was 1.26 fold enrichment (6-mer frequency, TF over GST control) with SPI1; 1.26 fold enrichment (6-mer frequency, TF over GST control) with SPIB; 1.46 fold enrichment (6-mer frequency, TF over GST control) in the test with ELK3.

On to TTCGTA, for which the binding signal with FLI1 is 1.32 fold enrichment (6-mer frequency, TF over GST control); with ELK1, 1.44 fold enrichment (6-mer frequency, TF over GST control); with GABPA, 1.29 fold enrichment (6-mer frequency, TF over GST control); with ERG, 1.38 fold enrichment (6-mer frequency, TF over GST control); with ELF1 it was 1.35 fold enrichment (6-mer frequency, TF over GST control); with EHF, 1.34 fold enrichment (6-mer frequency, TF over GST control). In addition, the binding signal in the test with SPI1 is 1.24 fold enrichment (6-mer frequency, TF over GST control); with SPIB, 1.35 fold enrichment (6-mer frequency, TF over GST control); in the test with ELK3, 1.41 fold enrichment (6-mer frequency, TF over GST control).

As for ACTTTA, the binding signal with FLI1 was 1.12 fold enrichment (6-mer frequency, TF over GST control); in the test with ELK1, 1.26 fold enrichment (6-mer frequency, TF over GST control); with GABPA, 1.29 fold enrichment (6-mer frequency, TF over GST control); in the test with ERG, 1.17 fold enrichment (6-mer frequency, TF over GST control); with ELF1 it was 1.21 fold enrichment (6-mer frequency, TF over GST control); with EHF it was 1.2 fold enrichment (6-mer frequency, TF over GST control). Besides, the binding signal is 1.33 fold enrichment (6-mer frequency, TF over GST control) in the test with SPI1; 1.19 fold enrichment (6-mer frequency, TF over GST control) with SPIB; 1.22 fold enrichment (6-mer frequency, TF over GST control) in the test with ELK3.

With GGCTTC, the binding signal with FLI1 was 1.68 fold enrichment (6-mer frequency, TF over GST control); with ELK1, 1.8 fold enrichment (6-mer frequency, TF over GST control); in the test with GABPA it was 1.57 fold enrichment (6-mer frequency, TF over GST control); with ERG it was 1.79 fold enrichment (6-mer frequency, TF over GST control); with ELF1, 1.62 fold enrichment (6-mer frequency, TF over GST control); in the test with EHF it was 1.78 fold enrichment (6-mer frequency, TF over GST control). Also, the binding signal was 1.65 fold enrichment (6-mer frequency, TF over GST control) with SPI1; 1.78 fold enrichment (6-mer frequency, TF over GST control) in the test with SPIB; 1.81 fold enrichment (6-mer frequency, TF over GST control) in the test with ELK3.
